Screening data (PubChem)
The sample as a whole holds a higher share of hits than the screen did.
Dicer inh: human Dicer pre-microRNA cleavage inhibition; cat-ELCCA pre-miR-21 Dicer processing, chemiluminescence; active compounds read high; AID 1347074; actives 6% (n = 47,000); z-score at 25 µM; Q9UPY3; in the data active = z-score above about 3, passing the limit was not always enough;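 note: plate controls were vehicle for no effect and no enzyme for full effect; higher signal means more uncleaved substrate so more Dicer inhibition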
* marks the source's active call; other numbers are inactive results; ! = not confirmed by another sample.

CCOC(=O)c1sc2nc(N3CCCCC3)c3c(c2c1N)CC(C)(C)OC3 was read as Dicer inh 1.15.
Screening COc1ccc(-c2csc(Nc3ccc(N(C)C)cc3)n2)cc1 returned Dicer inh 0.27.
`Fc1ccc(-c2cn3cc(Cc4ccc(Br)cc4)sc3n2)cc1` gave Dicer inh 3.42*.
Screening CC1(C)CC(=O)c2sc(NC(=O)CSc3nc(-c4ccccc4)c(C#N)c(=O)[nH]3)nc2C1 returned Dicer inh 4.06*.
For CCCCc1c(O)c2cccc3c4c(n(c1=O)c23)CCC(C)C4 (centres undefined) the results were Dicer inh -0.13.
CCOC(=O)Cc1nnc(NC(=O)Nc2ccccc2)s1 was read as Dicer inh 1.73.
`O=C1C(=O)N(CCN2CCOCC2)C(c2cccs2)/C1=C(\O)c1ccccc1` (centres undefined) gave Dicer inh 1.26.
Cc1ccc(C(=O)O)c2c1N[C@H](c1cccc(Cl)c1)C1CC=CC21 (some centres undefined) was read as Dicer inh -1.67.
Screening N#Cc1ccc(N/N=C/c2ccc(Cl)cc2)c(Cl)c1 returned Dicer inh 1.6.
`CN1CCC(=NOC(=O)Nc2cccc(C(F)(F)F)c2)CC1` gave Dicer inh 0.22.
Screening Cc1cc(C)c(CSc2ccccc2N)c(C)c1CSc1ccccc1N returned Dicer inh 0.2.
`CC(C)c1ccc(C(=O)CC2(O)C(=O)N(C(C)C)c3ccccc32)cc1` (centres undefined) gave Dicer inh 1.4.
For Cc1ccc(C(=O)OCCS(=O)(=O)c2ccc(C(F)(F)F)cn2)cc1 the results were Dicer inh -1.05.
Screening C=CCn1c(=S)sc2c(=O)[nH]cnc21 returned Dicer inh -0.26.
COc1cc(OC)c(OC)cc1/C=N/N=C(N)N was read as Dicer inh -2.05.
CCOC(=O)c1c(-c2ccccc2)c(-c2ccccc2)n[nH]c1=O was read as Dicer inh 1.72.
`OCC1OC(Nc2ccc(Cl)cc2)C(O)C(O)C1O` (centres undefined) gave Dicer inh 3.36*.
For c1ccc([C@H]2CN3CCSC3=N2)cc1 the results were Dicer inh -0.69.
Screening O=C1CC(c2cccc(Cl)c2)Cc2nc(N3CCN(Cc4ccc5c(c4)OCO5)CC3)ncc21 (centres undefined) returned Dicer inh 0.07.
`COc1ccccc1N=C(N)SCc1ccccc1` gave Dicer inh 5.87*.
COc1ccc(C2CC(=O)C3=C(C2)NC(C)=C(C#N)C3c2ccc(Br)cc2)cc1 (centres undefined) was read as Dicer inh 0.83.
`CCOC(=O)C1CN(C2CCCCC2)C(=O)C1=O` (centres undefined) gave Dicer inh 5.1*.
`O=c1oc(Nc2ccccc2)nc2ccccc12` gave Dicer inh 3.56*.
Screening Cn1c(=O)c2c(ncn2CC(=O)Nc2ccc(F)cc2)n(C)c1=O returned Dicer inh 1.19.
For CNc1ncnc(Oc2ccc(Cl)cc2)c1[N+](=O)[O-] the results were Dicer inh -0.48.
`FC(F)(F)c1ccc(C2=NCCO2)cc1` gave Dicer inh 4.75*.
Screening Cn1c(=O)c2c(nc(N3CCOCC3)n2Cc2c(F)cccc2Cl)n(C)c1=O returned Dicer inh 0.88.
Cc1ccc(-c2nc3n(n2)C(=O)CC(c2ccc4c(c2)OCO4)S3)cc1 (centres undefined) was read as Dicer inh -0.11.
Screening Cc1cc(N)n2nc(C)c(-c3ccc(Cl)cc3)c2n1 returned Dicer inh 1.77.
COc1ccc(/C=C2\OC(=O)c3c2cc(C)[nH]c3=S)cc1 was read as Dicer inh 1.44.
For Nc1nc2ccc(Cl)cc2n2c(-c3ccccc3)nnc12 the results were Dicer inh -0.71.
For CN1c2ccccc2C(=O)/C(=C\Nc2ccc(F)cc2)S1(=O)=O the results were Dicer inh -0.5.
For COc1ccc(S(=O)(=O)N=S(C)(=O)c2ccc(C)cc2)cc1 (centres undefined) the results were Dicer inh -0.89.
For CCN(CC)CC(=O)Nc1c(C#N)cnn1-c1ccccc1 the results were Dicer inh 4.72*.
COC(=O)CSc1nnc(-c2ccccc2)o1 was read as Dicer inh -0.54.
CCOC(=O)Nc1nc2ccc(OC)cc2s1 was read as Dicer inh 5.73.
Screening COC(=O)CCSc1nc2c(c(=O)[nH]1)C(C)(C1CCCCC1)Cc1ccccc1-2 (centres undefined) returned Dicer inh 3.66*.
Screening CC(C)n1c2ccccc2c2ccccc21 returned Dicer inh 0.68.
CSCC(CSC)OC(=O)Nc1ccc(Cl)cc1 was read as Dicer inh 1.3.
Screening O=C1CSCC(=O)N1c1ccc(Cl)cn1 returned Dicer inh -3.14.
For CCCCSC1=C(C#N)C(=O)NC(c2ccc(OC)c(OC)c2)S1 (centres undefined) the results were Dicer inh 3.35*.
`N#Cc1ccc(CSC(N)=Nc2ccccc2)cc1` gave Dicer inh -0.99.
Fc1ccc(CN2CCN(C3CCCCC3)CC2)cc1 was read as Dicer inh -0.45.
`CSc1cccc(NC(=O)CN(c2ccccc2)S(=O)(=O)N(C)C)c1` gave Dicer inh -1.68.
Cc1cccc(-c2noc(NC(=O)O/N=C/c3c(Cl)cccc3Cl)n2)c1 was read as Dicer inh 0.81.
`O=C(Nc1ncn[nH]1)c1cc2ccccc2o1` gave Dicer inh 4.93*.
For Cc1cc(C)c(C#N)c(SCS(=O)Cc2ccc(Cl)cc2)n1 (centres undefined) the results were Dicer inh 1.55.
Screening COc1ccc(CN2CCC(N3CCCCC3)CC2)cc1OC returned Dicer inh 0.7.
For OCCSc1nc2ccccc2n1CCOc1ccccc1 the results were Dicer inh 3.92*.
O=c1[nH]c(/C=C/c2cccs2)c([N+](=O)[O-])c(=O)[nH]1 was read as Dicer inh 1.73.
Screening N#Cc1nc(COc2ccc(Cl)cc2)oc1NCCc1ccccc1 returned Dicer inh -1.6.
`CN(C(=O)Cn1c(-c2cncs2)nc2ccccc21)c1ccccc1` gave Dicer inh 0.95.
`O=C1CCCc2c1cc(C(=O)O)c(=O)n2-c1ccccc1` gave Dicer inh 3.73*.
`C=C(C)c1cccc(C(C)(C)NC(=O)NCCc2ccccc2)c1` gave Dicer inh 1.2.
Screening Fc1ccc(-c2cn3cc(Cc4ccccc4Cl)sc3n2)cc1 returned Dicer inh 0.06.
Screening c1ccc(-c2csc(N/N=C3\CCCc4ccccc43)n2)cc1 returned Dicer inh -1.87.
`Cc1cc(O)c(C(=O)c2cnc3cc(-c4ccccc4)nn3c2)cc1Cl` gave Dicer inh -1.67.
